# Measurements reported in publication PMC5540273 (PLoS ONE, 2017).
# Experiments:
# [1] = system: HUNK
# [2] = system: ICK
# [3] = system: IGF1R
# [4] = system: T1, IKK-beta
# T1 construct: gene IKBKB
# [5] = system: T2, IKK-epsilon
# T2 construct: gene IKBKE
# [6] = system: LATS2
# [7] = system: JAK1(JH1domain-catalytic)
# [8] = system: JAK3(JH1domain-catalytic)
# [9] = system: JAK1(JH2domain-pseudokinase)
# [10] = system: T3, JNK1
# T3 construct: gene MAPK8
# [11] = system: T4, JNK2
# T4 construct: gene MAPK9
# [12] = system: LATS1
# [13] = system: LCK
# [14] = system: LYN
# [15] = system: LIMK2
# [16] = system: LTK
# [17] = system: T5, LOK
# T5 construct: gene STK10
# 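Also: kd values determined as follow-up on hits from a single-replicate KINOMEscan panel screen.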
compound,measurement,setting,value
COC(=O)c1cccc(NC(=O)NCCNc2ccnc(Nc3ccc(F)cc3)n2)c1 [GSK1379883],Kd,[1],> 10 µM
O=C(Nc1ccccc1F)NC1CCN(c2ccnc(Nc3ccc(F)cc3)n2)C1 (stereo not drawn) [GSK1379722],Kd,[2],> 10 µM
same,Kd,[3],> 10 µM
Nc1nc(-c2ccc3c(N)n[nH]c3c2)cc(N2CCC[C@@H](C(=O)Nc3ccccc3)C2)n1.O=C(O)C(F)(F)F.O=C(O)C(F)(F)F [GSK2288359],Kd,[3],> 10 µM
Cl.Cl.c1ccc(-c2cc3ccncc3cc2OC2CCNCC2)cc1 [GSK1122999],Kd,[4],24 nM
CCc1nc(-c2cccc(C)c2)c(-c2ccnc(NC(=O)c3ccccc3)c2)s1,Kd,[5],> 10 µM
same,Kd,[6],> 10 µM
C[C@@H]1CCN(C(=O)CO)C[C@@H]1N(C)c1ncnc2[nH]ccc12,Kd,[7],120 nM
same,Kd,[8],0.0036 µM
CC(=O)Nc1n[nH]c2ncc(-c3ccccc3)cc12 [SB-548492],Kd,[9],380 nM
CC(C)(C)c1ccc(-n2cnc3c(N)ncnc32)cc1 [SKF-97263],Kd,[9],250 nM
CN1c2ccc(-c3ccc(C(=O)NCCO)cc3)cc2-c2[nH]ncc2S1(=O)=O,Kd,[8],6.8 µM
COC(=O)c1c(-c2ccccc2)c2cc(Cl)ccc2c(=O)n1Cc1ccc(S(C)(=O)=O)cc1,Kd,[10],61 nM
same,Kd,[11],44 nM
CN1CCC(n2cnc(-c3ccc(F)cc3)c2-c2ccnc(NC3CCNCC3)n2)CC1 [SB-229482],Kd,[11],170 nM
COc1ccc(-c2oc3ncnc(N)c3c2-c2ccc(OC)cc2)cc1 [SB-589132],Kd,[12],> 10 µM
COc1cc2c(Nc3cccc(NC(=O)c4ccccc4)c3)ncnc2cc1OCCCN1CCOCC1 [GSK223810],Kd,[13],390 nM
same,Kd,[14],130 nM
Cc1ccc(NC(=O)c2cccc(C#N)c2)cc1-c1ccc(C(=O)Nc2ccncc2)cc1 [GSK1398463],Kd,[13],560 nM
CNc1nccc(-c2c(-c3ccc(F)cc3)ncn2CCCN2CCOCC2)n1 [SB-222516],Kd,[15],> 10 µM
CCCc1ccc(S(=O)(=O)NC2CCN(c3ccnc(Nc4ccc(OC)cc4)n3)C2)cc1 (stereo not drawn) [GSK1379737],Kd,[15],> 10 µM
same,Kd,[16],8.7 µM
COc1cc2ncnc(Nc3ccc(OCc4ccccc4Br)c(Cl)c3)c2cc1OC.Cl [GI261590],Kd,[17],2000 nM
Oc1ccc2ncnc(Nc3ccc(OCc4ccccc4)cc3)c2c1 [GI262866],Kd,[16],> 10 µM
